Five compounds from PubChem BioAssay can be followed below.

The source made the active and inactive calls.

Assay [1] has as its system PRMT1 (protein arginine N-methyltransferase 1). The assay is described as follows: PRMT1 binders on small-molecule microarrays, primary screen, biochemical, small-molecule microarray, 635 nm fluorescence (AID 1088).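 Further: binding of Prmt1 protein to compounds spotted on small-molecule microarray slides.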 Particulars: small-molecule microarray binding, higher = more signal.
A short description of assay [2]: yeast growth modulation, basal conditions, primary screen, YJM789 clinical isolate, OD600, 24 h (AID 1089).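 Further: growth of clinical yeast isolate S. cerevisiae YJM 789 seeded 1000 cells per well; test concentration not given here.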 Particulars: S. cerevisiae YJM789 growth, higher = more signal, called active from +8 up or from −8 down.
The nature of assay [3]: fission yeast growth modulation, primary screen, strain 972, OD600, 24 h, no modulator (AID 1090).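 Further: basal condition with compound alone and no growth modifier present; test concentration not given here.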 Particulars: S. pombe 972 growth, higher = more signal, called active from +8 up or from −8 down.
Assay [4] can be described thus: S. cerevisiae growth modulation with rapamycin, primary screen, strain BY4716, OD600, 96 h (AID 1091). Further: test concentration not given here. Particulars: higher = more signal, called active from +8 up or from −8 down.
Assay [5] deals with Torsin-1A-interacting protein 2 (Homo sapiens) (UniProt Q8NFQ8). The assay is described as follows: LULL1 binders on small-molecule microarray, primary screen, cell lysate, human LULL1 lysate, 635/667 nm fluorescence (AID 1092).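 Further: probe is lysate of COS7 cells overexpressing human LULL1; score merges per-feature 667 nm fluorescence with signal-to-noise.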 Particulars: hLULL1 lysate binding, 635 nm fluorescence, higher = more signal.
Torsin-1A-interacting protein 2 (Homo sapiens), sequence (Q8NFQ8 whole entry, looked up): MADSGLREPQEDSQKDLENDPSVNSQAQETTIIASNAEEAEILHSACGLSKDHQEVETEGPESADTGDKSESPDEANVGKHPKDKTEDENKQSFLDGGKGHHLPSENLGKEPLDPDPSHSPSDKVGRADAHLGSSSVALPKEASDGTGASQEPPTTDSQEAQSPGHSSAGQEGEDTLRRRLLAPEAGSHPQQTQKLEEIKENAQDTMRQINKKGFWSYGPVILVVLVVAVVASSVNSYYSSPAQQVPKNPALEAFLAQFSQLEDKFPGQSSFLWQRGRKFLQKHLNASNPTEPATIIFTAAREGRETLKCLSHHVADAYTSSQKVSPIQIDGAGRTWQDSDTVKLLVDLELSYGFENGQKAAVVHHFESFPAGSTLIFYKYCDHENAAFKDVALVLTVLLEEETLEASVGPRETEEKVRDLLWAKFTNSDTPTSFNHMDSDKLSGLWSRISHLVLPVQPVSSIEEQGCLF
The nature of assay [6]: E. coli growth modulation, two-sided OD650, primary screen, E. coli filamentation project, strain DRC41, 24 h (AID 1093).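 Further: MC1000 strain lacking acrAB efflux and sulA so SOS filamentation is blocked; test concentration not given here.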 Particulars: OD650, 24 h, higher = more signal, called active from +8 up or from −8 down.
Assay [7] is described as follows: small-molecule microarray binders of probe aLefty2, primary screen, biochemical, biotinylated probe, 635/667 nm fluorescence (AID 1094).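 Further: score merges spot fluorescence near 667 nm with spot signal-to-noise ratio.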 Particulars: higher = more signal.
In assay [8] the test system is Noggin (protein binding on small-molecule microarray). The assay is described as follows: Noggin binders on small-molecule microarray, primary screen, biochemical, 635/667 nm fluorescence (AID 1095).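 Further: score merges 667 nm feature fluorescence with signal to noise over triplicate slides.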 Particulars: 635 nm fluorescence, higher = more signal.
In assay [9] the target is Neurogenic locus notch homolog protein 3 (Homo sapiens) (UniProt Q9UM47). Put plainly: NOTCH3 binders on small-molecule microarray, primary screen, biochemical, 635/667 nm fluorescence (AID 1096). Particulars: NOTCH3 binding, 635 nm fluorescence, higher = more signal.
Neurogenic locus notch homolog protein 3 (Homo sapiens), sequence (Q9UM47 whole entry, looked up): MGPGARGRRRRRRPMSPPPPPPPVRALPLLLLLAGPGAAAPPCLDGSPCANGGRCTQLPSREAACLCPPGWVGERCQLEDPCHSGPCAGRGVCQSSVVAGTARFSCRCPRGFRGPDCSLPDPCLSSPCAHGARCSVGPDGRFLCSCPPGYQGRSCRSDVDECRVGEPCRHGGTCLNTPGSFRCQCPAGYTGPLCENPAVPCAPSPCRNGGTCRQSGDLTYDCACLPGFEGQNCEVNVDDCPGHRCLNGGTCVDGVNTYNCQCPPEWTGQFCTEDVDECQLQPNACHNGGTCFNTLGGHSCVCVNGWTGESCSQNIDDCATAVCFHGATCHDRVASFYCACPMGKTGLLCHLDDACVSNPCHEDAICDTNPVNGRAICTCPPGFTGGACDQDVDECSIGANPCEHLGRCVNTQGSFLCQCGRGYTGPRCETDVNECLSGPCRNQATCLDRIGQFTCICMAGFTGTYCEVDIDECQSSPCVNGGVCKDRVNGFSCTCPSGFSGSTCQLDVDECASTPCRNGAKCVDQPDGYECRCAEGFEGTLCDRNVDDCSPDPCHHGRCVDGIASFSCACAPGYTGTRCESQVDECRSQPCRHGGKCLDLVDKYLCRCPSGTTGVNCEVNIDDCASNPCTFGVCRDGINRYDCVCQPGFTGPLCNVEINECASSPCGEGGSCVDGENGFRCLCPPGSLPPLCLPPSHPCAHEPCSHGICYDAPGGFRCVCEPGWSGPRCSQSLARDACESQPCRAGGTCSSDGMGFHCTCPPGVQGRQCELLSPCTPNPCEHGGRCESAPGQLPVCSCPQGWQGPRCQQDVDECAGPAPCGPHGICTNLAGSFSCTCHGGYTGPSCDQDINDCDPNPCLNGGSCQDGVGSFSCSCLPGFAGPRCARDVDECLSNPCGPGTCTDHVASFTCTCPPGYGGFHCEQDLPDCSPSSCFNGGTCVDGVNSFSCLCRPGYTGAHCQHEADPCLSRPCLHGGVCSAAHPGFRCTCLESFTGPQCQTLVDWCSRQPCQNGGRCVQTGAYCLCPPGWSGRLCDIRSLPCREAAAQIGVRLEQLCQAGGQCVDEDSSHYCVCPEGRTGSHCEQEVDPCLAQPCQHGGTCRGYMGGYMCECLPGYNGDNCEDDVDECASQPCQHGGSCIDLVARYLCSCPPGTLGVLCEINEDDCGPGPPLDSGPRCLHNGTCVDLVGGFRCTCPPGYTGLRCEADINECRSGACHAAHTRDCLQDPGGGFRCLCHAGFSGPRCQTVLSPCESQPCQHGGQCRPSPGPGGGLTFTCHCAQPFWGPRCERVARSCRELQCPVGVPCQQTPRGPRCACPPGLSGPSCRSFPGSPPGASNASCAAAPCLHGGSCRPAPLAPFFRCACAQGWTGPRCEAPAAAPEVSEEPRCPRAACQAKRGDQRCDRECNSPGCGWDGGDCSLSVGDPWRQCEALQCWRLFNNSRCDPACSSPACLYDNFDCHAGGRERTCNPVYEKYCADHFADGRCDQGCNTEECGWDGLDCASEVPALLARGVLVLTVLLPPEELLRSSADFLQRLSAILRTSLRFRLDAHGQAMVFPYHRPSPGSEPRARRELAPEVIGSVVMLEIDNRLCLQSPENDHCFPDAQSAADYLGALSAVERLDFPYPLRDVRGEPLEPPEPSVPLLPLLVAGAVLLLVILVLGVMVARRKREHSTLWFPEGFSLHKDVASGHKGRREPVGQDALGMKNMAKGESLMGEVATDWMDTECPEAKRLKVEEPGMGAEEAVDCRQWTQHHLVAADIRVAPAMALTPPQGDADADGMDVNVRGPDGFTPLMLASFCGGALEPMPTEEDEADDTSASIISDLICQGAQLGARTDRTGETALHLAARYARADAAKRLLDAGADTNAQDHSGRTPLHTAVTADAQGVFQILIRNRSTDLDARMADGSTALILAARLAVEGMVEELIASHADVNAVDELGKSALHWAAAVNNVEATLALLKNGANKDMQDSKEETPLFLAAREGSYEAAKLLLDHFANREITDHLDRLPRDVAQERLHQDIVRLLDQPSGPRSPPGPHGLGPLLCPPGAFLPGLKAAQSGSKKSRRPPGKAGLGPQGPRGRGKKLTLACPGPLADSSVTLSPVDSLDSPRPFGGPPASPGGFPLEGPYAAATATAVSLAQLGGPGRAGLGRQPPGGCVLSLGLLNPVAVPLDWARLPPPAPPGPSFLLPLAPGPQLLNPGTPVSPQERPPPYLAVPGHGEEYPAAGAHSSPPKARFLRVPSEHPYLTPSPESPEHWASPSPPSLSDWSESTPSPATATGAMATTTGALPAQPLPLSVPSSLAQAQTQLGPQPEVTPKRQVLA
Assay [10] is described as follows: small-molecule microarray binders of probe aEGFR, primary screen, biochemical, biotinylated probe, 635/667 nm fluorescence (AID 1097).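 Further: probe is a biotinylated anti-EGFR antibody binding compounds printed on slides; score combines fluorescence near 667 nm and signal to noise of each spot.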 Particulars: higher = more signal.
Assay [11] relates to Plasmodium falciparum Sir2 (PF13_0152, Sir2A). The assay is described as follows: pfSir2 binders on small-molecule microarrays, primary screen, biochemical, small-molecule microarray, 635 nm fluorescence (AID 1098).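 Further: score merges spot fluorescence intensity with its signal-to-noise ratio.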 Particulars: small-molecule microarray binding, fluorescence 635 nm; higher = more signal.
Assay [12] can be described thus: small-molecule microarray binders of probe aDKK1, primary screen, biochemical, biotinylated probe, 635/667 nm fluorescence (AID 1099).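 Further: score merges 667nm spot fluorescence with signal to noise across triplicate slides; reference of the scale not given here.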 Particulars: higher = more signal.
Assay [13] is described as follows: small-molecule microarray binders of probe aCHRDL2, primary screen, biochemical, biotinylated probe, 635/667 nm fluorescence (AID 1100). Particulars: higher = more signal.
A short description of assay [14]: splicing luciferase reporter signal modulators, primary screen, spliceosome inhibition project, cell-based, HEK293, splice +/- reporter (AID 1101).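 Further: HEK293 cells carrying a splicing-competent luciferase reporter gene; test concentration not given here.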 Particulars: luminescence, 24 h, higher = more signal, called active from +8 up or from −8 down.
For assay [15], the target named is Fibroblast growth factor 10 (Homo sapiens) (UniProt O15520). The assay is described as follows: FGF10 binders on small-molecule microarrays, primary screen, biochemical, small-molecule microarray, 635 nm fluorescence (AID 1102). Particulars: FGF10 binding, fluorescence 635 nm, higher = more signal.
Fibroblast growth factor 10 (Homo sapiens), sequence (O15520 whole entry, looked up): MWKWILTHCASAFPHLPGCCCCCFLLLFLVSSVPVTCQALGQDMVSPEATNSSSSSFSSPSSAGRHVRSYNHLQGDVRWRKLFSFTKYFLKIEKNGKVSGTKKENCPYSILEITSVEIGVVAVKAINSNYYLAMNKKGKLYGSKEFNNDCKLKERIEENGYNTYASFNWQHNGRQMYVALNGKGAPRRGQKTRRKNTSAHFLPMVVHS
Assay [16] deals with glycogen synthase kinase-3 (GSK3A per assay name; protocol says GSK3B). The assay is described as follows: GSK3 binders on small-molecule microarrays, primary screen, biochemical, small-molecule microarray, 635 nm fluorescence, GSK3A (AID 1103). Further: the record names both GSK3A and GSK3B. Particulars: small-molecule microarray binding, fluorescence 635 nm; higher = more signal.
Assay [17] concerns the target Epidermal growth factor receptor (Homo sapiens) (UniProt P00533). The assay is described as follows: EGFR binders on small-molecule microarrays, primary screen, biochemical, small-molecule microarray, 635 nm fluorescence (AID 1104).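 Further: score merges 667 nm emission intensity with spot signal to noise over triplicate slides.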 Particulars: EGFR binding, higher = more signal.
Assay [18] concerns the target Follistatin-related protein 3 (Homo sapiens) (UniProt O95633). The assay is described as follows: FSTL3 binders on small-molecule microarrays, primary screen, biochemical, small-molecule microarray, 635 nm fluorescence (AID 1105).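 Further: score merges emission near 667 nm and signal to noise per printed spot across three slides.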 Particulars: FSTL3 binding, higher = more signal.
For assay [19], the target named is Dickkopf-related protein 1 (Homo sapiens) (UniProt O94907). Put plainly: DKK1 binders on small-molecule microarrays, primary screen, biochemical, small-molecule microarray, 635 nm fluorescence scan (AID 1106).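 Further: score merges emission near 667 nm with signal to noise over three replicate slides.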 Particulars: DKK1 binding, higher = more signal.
Dickkopf-related protein 1 (Homo sapiens), sequence (O94907 whole entry, looked up): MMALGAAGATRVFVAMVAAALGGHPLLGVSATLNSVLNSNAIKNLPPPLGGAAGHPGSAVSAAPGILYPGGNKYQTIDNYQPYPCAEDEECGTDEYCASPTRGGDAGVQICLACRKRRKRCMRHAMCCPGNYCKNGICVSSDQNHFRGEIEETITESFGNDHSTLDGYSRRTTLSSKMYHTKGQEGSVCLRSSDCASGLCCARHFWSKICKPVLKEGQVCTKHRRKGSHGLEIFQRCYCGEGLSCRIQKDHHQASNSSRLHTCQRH
The test system of assay [20] is Inhibin beta A chain (activin A). Put plainly: INHBA (activin A) binders on microarrays, primary screen, biochemical, small-molecule microarray, 635 nm fluorescence scan (AID 1107).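 Further: mouse activin A protein probed at 4.33 µg/mL on printed slides; score merges bound-protein fluorescence near 667 nm with spot signal-to-noise.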 Particulars: small-molecule microarray binding, higher = more signal.

Follistatin-related protein 3 (Homo sapiens), sequence (O95633 whole entry, looked up): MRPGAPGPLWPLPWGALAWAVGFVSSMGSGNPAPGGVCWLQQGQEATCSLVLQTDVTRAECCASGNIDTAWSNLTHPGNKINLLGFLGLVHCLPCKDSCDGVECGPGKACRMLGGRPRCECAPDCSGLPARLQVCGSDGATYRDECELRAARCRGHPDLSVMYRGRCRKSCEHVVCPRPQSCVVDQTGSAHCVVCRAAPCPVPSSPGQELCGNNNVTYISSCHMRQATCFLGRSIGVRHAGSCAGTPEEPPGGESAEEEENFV
Epidermal growth factor receptor (Homo sapiens), sequence (P00533 whole entry, looked up): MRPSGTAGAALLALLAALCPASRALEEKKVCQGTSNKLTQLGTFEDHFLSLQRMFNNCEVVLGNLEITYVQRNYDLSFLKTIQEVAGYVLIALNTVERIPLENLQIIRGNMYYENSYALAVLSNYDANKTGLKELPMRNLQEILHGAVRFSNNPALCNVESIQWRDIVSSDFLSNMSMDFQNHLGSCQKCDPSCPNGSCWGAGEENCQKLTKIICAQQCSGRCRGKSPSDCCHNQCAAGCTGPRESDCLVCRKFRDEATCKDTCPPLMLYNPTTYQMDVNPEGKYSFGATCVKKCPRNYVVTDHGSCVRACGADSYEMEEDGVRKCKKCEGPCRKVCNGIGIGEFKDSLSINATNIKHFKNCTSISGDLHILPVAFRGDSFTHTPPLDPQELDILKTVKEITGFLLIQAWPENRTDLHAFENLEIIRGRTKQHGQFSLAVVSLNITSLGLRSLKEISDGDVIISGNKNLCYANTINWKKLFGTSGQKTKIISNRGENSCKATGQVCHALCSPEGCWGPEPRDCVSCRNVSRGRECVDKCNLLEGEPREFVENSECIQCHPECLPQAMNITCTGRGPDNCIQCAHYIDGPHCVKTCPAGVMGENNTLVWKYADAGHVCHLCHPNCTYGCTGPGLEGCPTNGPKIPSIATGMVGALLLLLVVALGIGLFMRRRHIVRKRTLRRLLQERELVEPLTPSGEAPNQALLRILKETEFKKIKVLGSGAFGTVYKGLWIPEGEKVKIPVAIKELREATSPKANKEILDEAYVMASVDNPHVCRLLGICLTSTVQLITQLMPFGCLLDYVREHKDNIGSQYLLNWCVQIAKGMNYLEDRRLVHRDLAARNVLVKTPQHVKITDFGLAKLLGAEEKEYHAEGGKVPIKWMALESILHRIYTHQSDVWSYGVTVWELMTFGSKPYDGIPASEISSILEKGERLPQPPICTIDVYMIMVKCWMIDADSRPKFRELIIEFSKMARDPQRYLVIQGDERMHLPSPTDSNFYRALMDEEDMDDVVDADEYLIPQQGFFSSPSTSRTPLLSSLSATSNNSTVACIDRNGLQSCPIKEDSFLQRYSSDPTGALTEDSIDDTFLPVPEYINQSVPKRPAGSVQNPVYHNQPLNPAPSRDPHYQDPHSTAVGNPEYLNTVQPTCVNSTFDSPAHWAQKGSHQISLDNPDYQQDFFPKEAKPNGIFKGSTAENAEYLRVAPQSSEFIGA

Turning to `CCOC(=O)C[C@H]1[C@H](OC(=O)Cc2ccc3c(c2)OCO3)[C@@H](NC(=O)Cc2ccc(OC)cc2)c2cc(OCCCO)ccc2N1C(=O)c1ccccc1`, the composite z-score in assay [1] was 1.26; in [5], 1.37; in [7], -0.0846; in assay [8] it was 0.0653; in assay [9], 0.608; in [10], 0.0032. In addition, the composite z-score in assay [11] stood at 1.07; in assay [12], 0.423; in [13] it was 0.383; in assay [15], 0.647; in [16], 0.614; in assay [17], 0.0042. For the same compound, the figures for the composite z-score in assay [18], in assay [19] and in [20] were 0.312, 0.149 and 0.265, respectively. The z-score is -0.13 (inactive) in [2]; 0.0145 (inactive) in assay [3]; 0.234 (inactive) in assay [4]; 1.26 (inactive) in [6]; -0.484 (inactive) in [14].
As for `O=C1NC(=O)C2C1C=CC(C(O)c1ccc3c(c1)OCO3)N2Nc1ccccn1` (stereo not given), the composite z-score was 0.227 in assay [1]; 2.78 in assay [5]; 0.0787 in assay [7]; 0.233 in [8]; 0.552 in assay [9]; -0.0999 in assay [10]. The composite z-score in [11] came out at 0.165; in assay [12], 0.301; in assay [13] it was 0.555; in assay [15], 0.212; in assay [16], 0.0668; in [17] it was 0.722. The composite z-score in [18] was 1.39; in assay [19] it was 0.388; in [20], 1.64. The z-score was -0.976 (inactive) in assay [2]; 1.02 (inactive) in [3]; -0.939 (inactive) in [4]; -0.541 (inactive) in assay [6]; -0.653 (inactive) in [14].
Regarding `C=CC[C@H](OC(=O)Nc1ccc(OC)cc1)c1ccc(O)c2ccccc12`, the composite z-score in assay [1] is 1.33; in assay [5], 2.08; in [7] it was 0.054; in assay [8], 0.578; in assay [9], 1.06; in assay [10], -0.0509. The composite z-score in assay [11] was 1.24; in [12] it was 0.121; in assay [13] it was 0.0255; in assay [15], 0.82; in assay [16], 1.29; in assay [17], 0.547. Moreover, the results for the composite z-score in assay [18], in assay [19] and in assay [20] were 1.26, 0.92 and 1.05, respectively. Further, the z-score in assay [2] is -23.9 (active); in assay [3], -19.5 (active); in [4] it was -1.21 (inactive); in assay [6], 0.364 (inactive); in [14], 3.32 (inactive).
Take `CN1C(=O)C2C=CC(C(O)C3CCCCC3)N(N3CCCCC3)C2C1=O` (stereo not given): the composite z-score in [1] was 1.56; in assay [5], 2.45; in assay [7] it was 0.25; in assay [8] it was 0.684; in [9] it was 1.07; in assay [10], 0.0939. Also, the composite z-score is 1.15 in assay [11]; 0.429 in [12]; 0.833 in assay [13]; 1.06 in [15]; 0.675 in [16]; 0.442 in assay [17]. Further, the figures for the composite z-score in [18], in [19] and in [20] were 1.45, 0.379 and 0.776, respectively. Also, the z-score in assay [2] is 0.823 (inactive); in [3], 0.788 (inactive); in assay [4], 0.884 (inactive); in [6] it was -0.593 (inactive); in assay [14], 1.77 (inactive).
For the compound `COc1ccc([Si](C)(C)[C@@H]2[C@@H](CC(=O)N3CCC[C@H]3CO)O[C@]3(C(=O)N(Cc4ccc(N5C(=O)c6cccc7cccc5c67)cc4)c4ccccc43)[C@H]2C)cc1`, the composite z-score in [1] was 1.54; in assay [5], 3.07; in assay [7], -0.238; in assay [8], 1.41; in assay [9], 1.08; in assay [10], -0.129. Further, the composite z-score in assay [11] is 1.56; in assay [12] it was -0.184; in [13] it was -0.2; in assay [15], 1.38; in assay [16], 1.29; in [17], 0.564. Moreover, the figures for the composite z-score in [18], in [19] and in assay [20] were 1.06, 0.587 and 0.231, respectively. In addition, the z-score in assay [2] was 0.035 (inactive); in [3], 0.378 (inactive); in [4], 0.922 (inactive); in [6], 1.84 (inactive); in [14], -1.11 (inactive).
